Measurements published in PubChem BioAssay AID1220 (Sanford-Burnham Center for Chemical Genomics, 2008).
Screen size: about 190,000 compounds; about 1,300 (0.68%) were called active. The list comes from a sample in which actives are over-represented; it also holds similar structures and randomly drawn compounds. Values without a mark were called inactive. Rule as the data show it: active = inhibition above about 50%; inactive = the rest.

Target: Mannose-6-phosphate isomerase (Homo sapiens) (UniProt P34949)
Test: MPI inhibition at elevated mannose 6-phosphate – biochemical, fluorescence intensity, high mannose 6-phosphate, primary screen (AID 1220)
Details: recombinant PMI enzyme, coupled fluorescence intensity; at 20 µM; hits give high values

Chain of Mannose-6-phosphate isomerase (Homo sapiens) (P34949 whole entry, looked up): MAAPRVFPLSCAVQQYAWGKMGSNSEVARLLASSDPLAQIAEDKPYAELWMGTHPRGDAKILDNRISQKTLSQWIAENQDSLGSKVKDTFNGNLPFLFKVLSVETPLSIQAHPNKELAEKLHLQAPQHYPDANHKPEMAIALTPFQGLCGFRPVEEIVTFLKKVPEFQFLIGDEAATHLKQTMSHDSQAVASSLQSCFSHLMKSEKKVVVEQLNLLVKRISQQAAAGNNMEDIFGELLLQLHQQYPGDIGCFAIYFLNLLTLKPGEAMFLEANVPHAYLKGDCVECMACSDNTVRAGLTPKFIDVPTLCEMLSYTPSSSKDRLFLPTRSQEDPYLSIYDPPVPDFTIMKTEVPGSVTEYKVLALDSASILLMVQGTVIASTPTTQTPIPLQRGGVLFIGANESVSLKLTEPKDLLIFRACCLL

SMILES | inhibition
Cc1ccc(N=Cc2c(O)ccc3ccccc23)cc1F | 51.7% (active)
COc1ccc(NC(=S)Nc2ncccc2C)c(OC)c1 | 10.1%
COc1ccc(OCC(=O)N/N=C/c2ccsc2)cc1 | 17.2%
CCc1ccc(C2=NN(S(C)(=O)=O)C(c3cccs3)C2)cc1 (stereo unspecified) | 3.7%
Fc1ccc2nc(N3CCOCC3)sc2c1 | -5.9%
COc1cc(-c2nc3ccccn3c2/N=C/c2cc(OC)c(O)cc2Cl)ccc1O | 41.9%
CCSc1nnc(-c2ccccc2N)c(=O)[nH]1 | -2%
O=C(N/N=C/c1ccc(Br)o1)c1cccnc1 | 5.3%
Cc1ccc(Nc2nc3ccccc3c(=O)[nH]2)cc1C | -5%
O=c1oc2ccccc2cc1-c1cn2ccccc2n1 | -4.7%
Cc1ccc(NC2c3ncccc3C(=O)N2c2ccccc2C)cc1C (stereo unspecified) | -17.7%
O=C(CSc1ncccn1)Nn1cnnc1 | -0.7%
COc1ccc(/C=N/Nc2nccnc2Cl)cc1 | -6.9%
COc1ccc(N2CCN(c3nc4ccc(C)cn4c(=O)c3C=O)CC2)cc1 | 56.9% (active)
CCN(C(=O)COc1ccccc1[N+](=O)[O-])C1CCS(=O)(=O)C1 (stereo unspecified) | -4%
COc1ccc(NC(=O)C(c2cc3c(cc2[N+](=O)[O-])OCO3)N(C)c2ccccc2)cc1 (stereo unspecified) | 43.1%

SMILES | inhibition
O=C(Cc1c[nH]c2ccccc12)NCc1ccco1 | 7.4%
O=C(Cc1ccccc1)N/N=C/c1ccc(-c2ccc([N+](=O)[O-])cc2)o1 | 14.3%
CN1CCc2c(C#N)c(N3CCCCC3)nc(NCc3ccccc3)c2C1 | 53% (active)
COC1=C(Nc2ccccc2)C(=O)c2ccccc2C1=O | 4.1%
COc1cccc(CNc2ccc(N3CCC(C)CC3)cc2)c1OC | 63.1% (active)
COC1(NS(=O)(=O)c2ccc(Br)cc2)C(C)=CC(=O)C=C1C | 55.3% (active)
Cc1ccc(NC(=O)c2ccc(F)c(S(=O)(=O)N3CCOCC3)c2)cc1F | 0.5%
COc1cc(N/C=C2\CC(=O)NC(C)=C2C#N)cc(OC)c1OC | 70.9% (active)
CC(C)c1ccc(C(=O)CSc2n[nH]c(-c3ccncc3)n2)cc1 | 4.3%
COC(=O)c1ccccc1OCCOc1ccccc1C(=O)OC | 2.8%
CN1c2ccccc2N(C)C1(C)c1ccccc1 | 31.1%
c1ccc(CCNc2ccnc3cc4ccccc4cc23)cc1 | 63.5% (active)
CC(=O)Cc1nsc(NC(=O)c2ccccc2)n1 | 6.4%
CC(C)Nc1nc(NC(C)C)nc(C(=O)OCCO)n1 | -5.1%
CCCSc1nc2c3c(sc2c(=O)[nH]1)CC(C)(CC)OC3 (stereo unspecified) | 4.6%
